Assay outcomes as filed in PubChem BioAssay.
Rows were chosen to be rich in hits. Some 3.5% of all compounds tested hit in one or more screens of this group.
FBW7 act – activators of human E3 ligase FBW7; Q969H0; AlphaScreen FBW7–phospho-cyclin E peptide binding, activator screen; normalized activity (activation), % at 26.1 µM; actives 0.13% (n = 650,000); AID 1259310; in the data active = normalized activity above about 1.9%;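 also: purified mutant Fbw7 with reduced substrate affinity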
MITF primary – blocks human microphthalmia-associated transcription factor | O75030 | AlphaScreen MITF homodimerization, bead proximity signal | inhibition, % at 2.6 µM | actives 0.91% (n = 650,000) | AID 1259374; in the data active = inhibition above about 50%;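 also: 0% = vehicle wells with protein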
TEAD-YAP inh – TEAD-YAP interaction inhibition; HEK-TIYL cells, TEAD-Gal4/YAP UAS-luciferase luminescence; inhibition, % at 9.12 µM; actives 1.4% (n = 640,000); AID 1259422; in the data active = inhibition above about 32%;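 also: 0% = median of test compound wells and 100% = reference inhibitor wells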
GPR151 ag – activators of human GPR151; PathHunter beta-arrestin GPR151 cells, luminescence; actives 1% (n = 650,000); Q8TDV0; activation, % at 11.2 µM; in the data active = activation above about 4.9%;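 also: 0% = median of compound wells and 100% = cells with positive control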
MITF inh conf – confirmation of human MITF inhibitors | shares compounds with MITF primary | AlphaScreen MITF homodimerization, biotin/His-MITF beads | inhibition, % at 2.6 µM | actives 16% (n = 4,700) | AID 1259372;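 active = inhibition above a cutoff derived from the DMSO control wells, cut at about 28% in these data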;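 also: 0% = MITF dimer wells with DMSO only; inhibitors lower the bead chemiluminescence by keeping MITF from dimerizing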
AS interf DR – AlphaScreen optical interference, dose response counter-screen; shares compounds with MITF primary; AlphaScreen optical interference counterscreen, cell-free; IC50, µM; actives 6% (n = 480); AID 1259373; call rule not given here
AlphaScreen intf2 – optically interferes with AlphaScreen signal. actives 7.6% (n = 4,700). LysRS AlphaScreen counterscreen, signal interference, triplicate. shares compounds with MITF primary. inhibition, % at 2.6 µM;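 active = inhibition above a cutoff derived from the DMSO control wells, cut at about 30% in these data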
Active calls of the source: *; nt = not tested or not shown.

SMILES	FBW7 act	MITF primary	TEAD-YAP inh	GPR151 ag	MITF inh conf	AlphaScreen intf2	others
O=C(/C=C/c1ccco1)/C=C/c1ccco1	0	68*	9	1	77*	97*
CCOC(=O)CCNC(=O)N1CCn2cccc2C1c1ccc(F)cc1 (stereo not drawn)	0	-2	4	2	nt	nt
O=C(c1ccc(F)cc1)N1CCN(Cc2cccc(Br)c2)CC1	0	58*	9	-1	-7	-6
COc1ccc(C(=O)N2CCN(Cc3cccc(Br)c3)CC2)cc1	0	51*	-2	0	6	14
Cc1cc(/C=C(\C#N)c2nc3ccccc3[nH]2)c(C)n1C1CC1	0	-1	-30	2	nt	nt
CN(C)c1ccc(/C=C/c2ccc(-c3ccccc3)cc2)cc1	0	-7	-13	0	nt	nt
O=C(c1ccc(F)cc1)N1CCN(Cc2ccc(F)cc2)CC1	0	52*	5	-2	-4	1
c1ccc2c(CN3CCN(C4C5CC6CC(C5)CC4C6)CC3)c[nH]c2c1 (stereo not drawn)	0	65*	2	0	-6	2
Nc1nc(CSc2nnc(-c3cccc(F)c3)n2-c2ccccc2)nc(N2CCOCC2)n1	0	51*	-9	-1	7	7
CCC(=O)c1ccccc1OCCN1CCN(CC)CC1	0	68*	-2	3	15	18
CCCCN(CC)CCNC(=O)c1nn(-c2cc(OC)cc(OC)c2)c(=O)c2ccccc12	0	9	1	-1	nt	nt
COc1ccccc1OCC(=O)NCCn1ccnc1C	0	-3	14	0	nt	nt
CCN(CC)C(=O)C1CCCN(Cc2ccc(C)cc2)C1 (stereo not drawn)	0	34	13	2	nt	nt
CCN(CC)S(=O)(=O)c1ccc(SCC(=O)OC)c([N+](=O)[O-])c1	0	8	7	0	nt	nt
CN1CCN(CCS(=O)(=O)OCC(F)(F)C(F)F)CC1	0	77*	0	2	11	-3
c1ccc(COc2ccc(OCCCn3ccnc3)cc2)cc1	0	79*	54*	-6	6	18
COc1cc(C(C)=O)ccc1OCCN1CCN(Cc2ccccc2)CC1	1	62*	11	-1	6	10
COc1ccc(C(=O)N2CCN(Cc3ccco3)CC2)cc1	0	55*	-4	1	-13	6
CC(C)NC(=O)CCCCn1c(=O)c2ccccc2n(CC(=O)NCc2ccccc2)c1=O	0	-12	1	-1	nt	nt
COc1ccc(CCNc2nc(Nc3ccc(C(F)(F)F)cc3)nc3c2ncn3-c2ccsc2)cc1	0	4	11	1	nt	nt
CCOC(=O)c1c(N)nn2c3ccccc3n(C)c12	0	64*	-24	1	11	18
Cc1cccc(C)c1NC(=O)C(Cc1c[nH]c2ccccc12)NC(=O)OC(C)(C)C (stereo not drawn)	0	63*	-1	1	9	11
c1cncc(CNc2nc(Nc3ccc(N4CCOCC4)cc3)c3ncn(C4CCCCC4)c3n2)c1	0	51*	-13	-1	84*	-13
Cc1ccc(COc2ccc(/C=N/N=C3\NC(=O)C(CC(=O)O)S3)cc2)cc1 (stereo not drawn)	0	53*	-15	0	35*	12	AS interf DR=>6.5
O=C(NCC(c1ccco1)S(=O)(=O)c1cccs1)c1ccco1 (stereo not drawn)	1	21	-1	0	nt	nt
SMILES	FBW7 act	MITF primary	TEAD-YAP inh	GPR151 ag	MITF inh conf	AlphaScreen intf2	others
Cc1ccc(-c2ncn(-c3ccc(Nc4ncc5ccc(Br)cc5n4)cc3)n2)cn1	0	-7	4	1	nt	nt
O=C(/C=C/c1ccco1)NCc1cccc(CNC(=O)/C=C/c2ccco2)c1	0	74*	4	2	82*	16	AS interf DR=>6.5
CC(C)[C@H]1NC(=O)[C@H]2CN(C(=O)NC3CCCCC3)CCN2C1=O	0	76*	5	1	72*	-12	AS interf DR=>6.5
Nc1cccc(N2C(=O)c3cc(S(=O)O)cc4c(N)c(S(=O)O)cc(c34)C2=O)c1	0	58*	4	1	79*	8	AS interf DR=>6.5
CCN(CC)C(=O)C1CCCN1S(=O)(=O)c1cccc2nsnc12 (stereo not drawn)	0	11	-1	2	nt	nt
CC1CCN(C2CCN(Cc3ccc4c(c3)OCO4)CC2)CC1	0	54*	1	0	-9	-2
Cc1cc(C)n2c(SCCNCCO)nnc2n1	0	27	5	1	nt	nt
O=C(CCN1CCCCC1)N1CCc2c([nH]c3ccccc23)C1c1ccccn1 (stereo not drawn)	0	8	-13	1	nt	nt
O=C(c1ccccc1[N+](=O)[O-])n1cnc2ccccc21	0	56*	4	1	-3	12
O=C1c2ccccc2C(=O)N1/N=C/c1cc([N+](=O)[O-])ccc1O	0	-3	0	0	nt	nt
C=CCc1cccc([C@H]2NC(C(=O)O)CC[C@@H]2C)c1 (stereo partly drawn)	0	4	nt	0	nt	nt
COc1ccc(CC(=O)NCc2ccc(C)cc2)cc1	0	-1	31	1	nt	nt
O=[N+]([O-])c1ccc(CN2CCN(c3cccc(Cl)c3)CC2)o1	0	21	5	1	nt	nt
O=S(=O)(c1ccccc1C(F)(F)F)N1CCC(c2nc3ccccc3[nH]2)CC1	-2	73*	-9	1	78*	16	AS interf DR=>6.5
O=C(NCC1CCN(C(=O)c2cccc(F)c2)CC1)c1cccc(F)c1	0	24	2	2	nt	nt
CCCCN(c1ccccc1)c1ncnc(N)c1[N+](=O)[O-]	0	-7	28	-2	nt	nt
O=C(NCCn1cc(SCC(=O)N2CCCCC2)c2ccccc21)c1c(F)cccc1F	0	4	16	1	nt	nt
COCCO[C@H]1[C@H](NC(=O)C(C)C)c2ccccc2C12CCN(C(=O)C1CCCC1)CC2	0	-4	7	-1	nt	nt
N#CC1=C(S)NC(=O)[C@H]([n+]2ccccc2)C1c1ccc(F)c(Br)c1 (stereo partly drawn)	0	17	2	0	nt	nt
Cn1c(-c2cccc([N+](=O)[O-])c2)cnc1NCc1ccc(F)cc1	0	38	-4	0	nt	nt
O=C(O)c1cccc2c1C(=O)N(c1ccccc1)C2	0	72*	-5	-2	72*	13	AS interf DR=>6.3
Cc1sc2ccccc2[n+]1CCO	0	-1	-17	1	nt	nt
O=C1c2ccccc2CN1c1ccccc1	0	1	-46	-5	nt	nt
O=C(CN1CCC(N2CCCCC2)CC1)c1ccc2c(c1)OCCO2	0	58*	-6	3	11	16
CCOC(=O)C1CCCN(Cc2ccc(O)c3ncccc23)C1 (stereo not drawn)	-2	78*	8	1	82*	100*
O=C(c1ccncc1)N1CCN(Cc2ccco2)CC1	0	76*	-11	-1	4	0
O=C(c1cccs1)N1CCC(N2CCCCCC2)CC1	1	55*	9	-2	-7	-7
CN(Cc1ccccc1)C(=O)CCNS(=O)(=O)c1ccc(Cl)cc1	0	-6	-2	0	nt	nt
COc1cc(/C=C2\NC(=S)NC2=O)cc(OC)c1O	0	8	-3	0	nt	nt
